HCV inh – HCV inhibition | Huh7.5.1 HCVcc-Cre infection, luciferase reporter, 44 h | Potency, µM (doses to about 41.8 µM), without a hit: at the top dose activity change, negative = inhibition, usual class: inhibitors | 340,000 compounds, 3.4% hits; note: potency is the fitted concentration of half-maximal effect
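Antiviral activity was scored by luciferase reporter output from cells infected with HCVcc-Cre (~0.5 moi) in presence of compound, 44 h infection period, cells seeded 1,000/well 4 h prior.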
FMDV inh – blocks foot and mouth disease virus; FMDV antiviral cell-based qHTS; Potency, µM (highest dose often 57.9 µM), inactives show at the highest dose activity change, negative = inhibition, hits mostly inhibitors; 410,000 compounds, 1.2% hits; calls by dose curve; tested in HEK293T cells; note: read-out not given here; potency is the fitted concentration of half-maximal effect; nearly all actives have a fitted effect of over 45% in size
HCMV antiviral – inhibitors of human cytomegalovirus. HFF cells, HCMV-luciferase reporter, 72 h; stronger effect = lower value. activity change, negative = inhibition, % at 57.5 µM. 410,000 compounds, 4.5% hits; in the data active = activity change below about -60%; inconclusive = no clear call, values can overlap the other calls; inactive = above about -39%
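Steps: HFFs plated, 16 h 37C; compounds added; HCMV-luciferase added to MOI 1 PFU/cell; 72 h 37C; OneGlo reagent, 5 min room temperature; luminescence read, normalized to controls.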
Vaccinia Venus – vaccinia inhibition (Venus reporter) | Vaccinia virus Venus reporter expression, fluorescence | Potency, µM (top dose mostly 36.5 µM), inactives show at the top dose activity change, negative = inhibition, most hits filed as inhibitors | 330,000 compounds, 0.46% hits; calls by dose curve; tested in A549 cells; note: potency is the fitted concentration of half-maximal effect; nearly all actives have a fitted effect of over 30% in size
Giardia FBPA inh – Giardia lamblia aldolase inhibition; purified Giardia FBPA; Potency, µM (titrated, usually from 59.6 µM), inactives show at the top dose activity, negative = inhibition, hits mostly inhibitors; 290,000 compounds, 0.71% hits; note: potency is the fitted concentration of half-maximal effect; nearly all actives have a fitted effect of over 55% in size
Target sequence (A8B2U2 whole entry, looked up): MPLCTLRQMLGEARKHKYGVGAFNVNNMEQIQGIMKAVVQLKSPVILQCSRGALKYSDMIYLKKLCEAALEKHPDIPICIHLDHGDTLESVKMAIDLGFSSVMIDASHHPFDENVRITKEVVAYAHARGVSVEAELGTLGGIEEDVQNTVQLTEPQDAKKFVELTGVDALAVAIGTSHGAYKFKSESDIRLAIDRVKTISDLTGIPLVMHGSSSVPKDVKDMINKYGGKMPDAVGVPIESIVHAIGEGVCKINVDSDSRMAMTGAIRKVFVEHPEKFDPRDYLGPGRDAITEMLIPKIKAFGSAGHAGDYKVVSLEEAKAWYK
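40 nM FBPA preincubated 10 min at RT with compound (up to 57.5 uM final), then substrate plus GAPDH/TPI/NAD/arsenate coupling and diaphorase/resazurin added. Fluorescence read after 20 min at RT, 525/598 nm.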
VACV mCherry inh – inhibitors of vaccinia virus infection (mCherry reporter signal); Potency, µM (doses to about 36.5 µM), for inactives: at the top dose activity change, negative = inhibition, hits mostly inhibitors; Vaccinia virus mCherry reporter infection, fluorescence; 310,000 compounds, 0.63% hits; calls by dose curve; tested in A549 cells; note: potency is the fitted concentration of half-maximal effect; nearly all actives have a fitted effect of over 35% in size
* hit, by the source's call; i = inactive; ? = inconclusive; · = no result given; [ ] = another dose, or the depositor's remark. An excerpt weighted towards active compounds, which were near 7.5% of everything screened. Unless noted, calls come from the whole dose curve; as a rule, active = well fitted curve in the direction sought with a large enough effect; inconclusive = small, poorly fitted or top-dose-only effect, or another doubt; inactive = no such curve, though single readings can be large; an effect the other way counts as inactive or inconclusive. % is set by controls: 0 for no effect and ±100 for the full control effect.

SMILES	HCV inh	FMDV inh	HCMV antiviral	Vaccinia Venus	Giardia FBPA inh	VACV mCherry inh
O=C(C1CCCN(Cc2ccc([N+](=O)[O-])cc2)C1)N1CCCCC1 (stereo not given)	-22%	-25%	-18	·	?	·
COCCN1CCN(C(=O)c2cnn(-c3nccc(-c4ccccc4OC)n3)c2-c2ccco2)CC1	·	-17%	·	20%	·	-13%
COc1ccc(-c2cc(C(=O)NC(C)c3ccccc3)c3cc(C(C)C)ccc3n2)cc1 (stereo not given)	·	-7%	3	-20%	·	-24%
O=C(C1COc2ccccc2O1)N1CCN(c2ccc([N+](=O)[O-])cc2)CC1 (stereo not given)	22µM*	0%	-13	-19%	·	-24%
CCOc1ccc(C(=O)C(CN2CCOCC2)c2ccccc2)cc1 (stereo not given)	?	?	-99*	?	-12%	10µM*
O=C(CN(CCO)c1ccccc1)Nc1cccc(S(=O)(=O)N2CCCC2)c1	-9%	-14%	-13	1%	1%	-20%
O=C(CCC(=O)c1ccc(Cl)cc1)OCC(=O)c1ccccc1	?	1%	-65*	-8%	5%	-4%
CN(CCCC(=O)Nc1ccccc1F)S(=O)(=O)c1ccc(F)cc1	31%	-1%	-61*	-2%	-6%	-8%
C=CCn1c(SCC(=O)Nc2ccccc2OC)nnc1-c1ccccn1	7.9µM*	?	18	·	-11%	·
CCOc1cc(C(=O)Nc2cc(C)ccn2)cc(OCC)c1OCC	?	-30%	-95*	·	20%	·
CCN(Cc1ccccc1)S(=O)(=O)c1ccc(C(=O)N(CCCN(C)C)c2nc3cc(C)cc(C)c3s2)cc1	10µM*	-22%	-37	?	·	?
O=S(=O)(c1ccc2nc(-c3ccco3)c(-c3ccco3)nc2c1)N1CCOCC1	-23%	-15%	46	-5%	2.5µM*	·
NC(Cc1ccccc1)c1csc(NC(=O)c2cccc(OC(F)(F)F)c2)n1 (stereo not given)	·	?	-101*	?	·	?
O=C(NC1(C(F)(F)F)NC(=O)N(CCc2ccccc2)C1=O)c1ccccc1F (stereo not given)	·	-9%	-4	-4%	·	-13%
C=CC(=O)Nc1ccc(Nc2nc(NC3CCC(N(C)C)CC3)nc3c2ncn3C(C)C)cc1 (stereo not given)	1.3µM*	-47%	·	1.1µM*	·	?
CC(C)(C)NC(=O)COC(=O)c1c2c(nc3ccccc13)CCC2	?	-21%	-20	-3%	1%	4%
CC(OC(=O)c1cc(=O)[nH]c2ccccc12)C(=O)NC1CCCC1 (stereo not given)	14%	-20%	0	-9%	·	-3%
CCN(CC)CCNC(=O)c1ccc(NC(=O)c2ccc(S(=O)(=O)N3CCCCCC3)cc2)cc1	10µM*	9%	-32	?	·	-17%
Cc1cc(C(=O)CCl)c(C)n1-c1cccc(S(=O)(=O)N2CCOCC2)c1	?	25µM*	-29	8%	-1%	5%
COc1ccc(Nc2cc3[nH]c(-c4cccc(C(F)(F)F)c4)cc3cn2)cc1OC	·	·	-20	·	·	·
Cc1ccccc1NC(=O)c1cccc2nc3ccccc3nc12	?	-28%	-73*	?	·	?
Nc1cc(Cl)nc(N/N=C/c2c(O)ccc3ccccc23)n1	?	-9%	-71*	?	-4%	28µM*
COc1cc(OC)cc(C(=O)NC(C(=O)NCCc2ccccn2)C(C)C)c1 (stereo not given)	18%	4%	52	·	·	·
CCOC(=O)C1=C(C)N(c2ccccc2)C(=O)/C1=C\c1ccco1	?	-21%	-4	-16%	5%	i
C=CC(=O)N=c1sc2ccccc2n1-c1ccccc1	11µM*	?	47	?	0%	?
SMILES	HCV inh	FMDV inh	HCMV antiviral	Vaccinia Venus	Giardia FBPA inh	VACV mCherry inh
Cc1ccc(CS(=O)Cc2ccc(C(=O)NCc3cccs3)o2)cc1 (stereo not given)	-9%	18%	10	·	·	·
COc1cc2c(c(OC)c1OC)-c1c(cc(OC)c(OC)c1OC)CC(C)C(C)C2 (stereo not given)	·	·	·	·	-2%	·
CCOC(=O)C1(C)CCN1C(=O)c1ccccc1C(F)(F)F (stereo not given)	·	-21%	-24	0%	·	i
CCc1ccccc1NC(=O)CCc1nc(-c2cccs2)no1	-1%	20%	1	·	5%	·
CCOc1ccc(NC(=O)CSc2nc(-c3cccs3)cc(C(F)(F)F)c2C#N)cc1	·	-11%	5	10%	·	3%
CC(C)CNS(=O)(=O)c1ccc(S(=O)(=O)N2CCN(C3CCCC3)CC2)cc1	-10%	-13%	-101*	-3%	-2%	-11%
O=C(/C=C/c1cccs1)N1CCOCC1	28%	7%	83	-14%	12%	i
CCCS(=O)(=O)N1CCN=C1SCc1ccc(F)cc1	8%	0%	0	·	·	·
COc1cc(-c2nc(-c3ccccc3)c(-c3ccc(Br)cc3)[nH]2)cc(OC)c1O	·	5%	3	-13%	·	-19%
COc1ccc(OCCOC(=O)c2ccc(F)c(S(=O)(=O)N3CCOCC3)c2)cc1	?	?	-38	·	·	·
Cc1c(C)c(C)c(S(=O)(=O)NCCC(=O)N2CCN(Cc3ccc(C#N)cc3)CC2)c(C)c1C	13µM*	-14%	-27	·	·	·
COc1cccc(NC(=O)COC(=O)c2ccccc2C(=O)N2CCN(c3ccccc3)CC2)c1	?	18µM*	?	-19%	-3%	-10%
CC(Sc1nnnn1-c1ccc(O)cc1)C(=O)NNC(=O)c1ccc(F)cc1 (stereo not given)	7.1µM*	-7%	0	-10%	·	-14%
CCc1ccc(Sc2cc(C(=O)NCCCN3CCC(C)CC3)c3ccccc3n2)cc1	·	-20%	-77*	-21%	·	-15%
COc1ccc(-c2csc(=Nc3ccccc3)n2CCO)cc1F	·	?	-8	-13%	·	-12%
CN(c1ccccc1)S(=O)(=O)c1ccc(NC(=O)c2nc(S(C)(=O)=O)ncc2Cl)cc1	10µM*	11µM*	-111*	-6%[7.34 µM]	·	-8%[7.34 µM]
NC(=O)c1nsc(C(=O)N(c2ccccc2)C(C(=O)NCc2ccc(F)cc2)c2ccc(O)cc2)c1N (stereo not given)	?	-10%	-24	2%	-2%	-16%
O=C(c1c(F)cccc1F)N1CCCC(c2nc(-c3ccc(Cl)cc3)no2)C1 (stereo not given)	11µM*	1%	-16	·	9%	·
COC(=O)c1cn(CCOc2ccccc2)c2ccccc12	13µM*	-19%	105	?	0%	·
COc1ccc(CCNC(=O)CCCCn2c(=O)c3ccccc3n(Cc3cccc(C)c3)c2=O)cc1OC	·	0%	-10	-12%	·	-21%
O=C(C[n+]1ccccc1Br)c1ccc2c(c1)CCCC2	·	·	·	-8%	·	-15%
COc1ccc(-c2cn3nc(SCC(=O)Nc4ccccc4F)ccc3n2)cc1	·	0%	44	-17%	·	-5%
CCOc1ccc(OCC)c(NC(=O)CSc2nc3cccnc3n2C)c1	6.3µM*	18µM*	-63*	-25%	-7%	i

High-throughput results from PubChem.
